From PubChem
Rab9 prom act = activates the Rab9 promoter; Potency, µM (highest dose often 9.22 µM), inactives show at the highest dose activation, negative = inhibition, hits mostly activators; 320,000 compounds, 2.8% hits; Huh7 Rab9 promoter-luciferase reporter, luminescence, 24 h; AID 485297; also: % of control where 0% means no effect; nearly all actives have a fitted effect of over 60% in size
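Luminescence from Amplite-detected luciferase (10 minutes, ambient) reports Rab9 promoter activation. Before that, stable Rab9-luciferase Huh7 cells (1500/well, reduced-serum OP-MEM I plus 10% FBS) were exposed to compound for 24 hours at 37C.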
NPC1 prom act = activators of NPC1 promoter | Huh7 NPC1 promoter luciferase reporter, 24 h | Potency, µM (series often up to 9.22 µM), for inactives: top-dose activation, usual class: activators | 320,000 compounds, 2.4% hits; also: % of control where 0% means no effect; nearly all actives have a fitted effect of over 60% in size
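Luminescence from an NPC1 promoter-driven luciferase reporter in stably transfected Huh7 cells was measured after 24 h compound treatment at 37 °C, followed by 10 min ambient incubation with luciferase detection reagent.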
FLuc modulator = firefly luciferase modulation, counter-screen for miR-21 project; 360,000 compounds, 6.9% hits; purified FLuc, Km substrates, luminescence inhibition; Potency, µM (titrated, usually from 57.5 µM), without a hit: at the top dose activity change, negative = inhibition, actives largely listed as inhibitors; AID 588342;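 also: plate controls were vehicle for no effect and reference inhibitor for full effect; nearly all actives have a fitted effect of over 55% in size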
Target sequence (P08659 whole entry, looked up): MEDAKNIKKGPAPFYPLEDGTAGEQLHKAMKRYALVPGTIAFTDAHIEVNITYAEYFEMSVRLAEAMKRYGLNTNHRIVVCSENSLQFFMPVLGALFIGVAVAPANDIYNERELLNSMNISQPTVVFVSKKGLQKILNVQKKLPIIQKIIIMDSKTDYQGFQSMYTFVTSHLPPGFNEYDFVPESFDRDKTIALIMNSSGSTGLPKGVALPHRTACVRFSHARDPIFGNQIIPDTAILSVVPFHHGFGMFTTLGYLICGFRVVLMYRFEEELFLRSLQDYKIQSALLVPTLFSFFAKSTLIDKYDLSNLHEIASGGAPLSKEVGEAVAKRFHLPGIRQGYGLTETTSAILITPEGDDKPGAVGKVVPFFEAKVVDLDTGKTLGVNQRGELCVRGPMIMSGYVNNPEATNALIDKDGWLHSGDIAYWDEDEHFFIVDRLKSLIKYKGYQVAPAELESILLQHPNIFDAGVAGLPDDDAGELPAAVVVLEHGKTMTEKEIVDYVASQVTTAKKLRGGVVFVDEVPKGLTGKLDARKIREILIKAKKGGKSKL
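Purified P. pyralis luciferase, 10 nM final, with Km-level 10 uM D-luciferin and 10 uM ATP in 50 mM Tris acetate pH 7.5, 10 mM Mg acetate, 0.01% Tween-20, 0.05% BSA; 6-point qHTS titration about 60 µM downward; luminescence read.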
ELG1 genotoxic = genotoxicity induction in ELG1-luciferase HEK293T cells; Potency, µM (series often up to 46 µM), without a hit: at the top dose activity change, positive = activation, actives largely listed as activators; 330,000 compounds, 1.3% hits; HEK293T ELG1-luciferase reporter, luminescence, 16 h; also: % of control where 0% means no effect; nearly all actives have a fitted effect of over 60% in size
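Genotoxicity was scored as increased ELG1-luciferase reporter signal, measured by ONE-Glo luminescence (30 min, room temperature). Compound or vehicle exposure of the HEK293T reporter cells lasted 16 hr at 37°C.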
SMN2 splice enh = increases expression of the SMN2 splice variant; Potency, µM (top dose mostly 46.1 µM), inactives show at the highest dose activity change, positive = activation, actives largely listed as activators; 210,000 compounds, 2.8% hits; AID 1458; HEK293 SMN2-luciferase splicing reporter, luminescence, 30-36 h; also: % of control where 0% means no effect; nearly all actives have a fitted effect of over 55% in size
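HEK293 cells carry an SMN2 minigene-luciferase reporter in which exon 7 inclusion puts luciferase in frame. Cells were seeded at 2000 cells/well, attached for 10-12 hours, then exposed to compounds for 30-36 hours at 37C before ONE-Glo luminescence.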
The depositor's hits bear a star; ? = inconclusive; . = no result given; [ ] = dose if it differs, or a comment. Hits are enriched below; roughly 7.5% of the tested compounds scored in any of these assays. Calls follow the shape of the dose curve; as a rule, active = well fitted curve in the direction sought with a large enough effect; inconclusive = small, poorly fitted or top-dose-only effect, or another doubt; inactive = no such curve, though single readings can be large; an effect the other way counts as inactive or inconclusive. Potency is read from the fitted curve at half-maximal effect.

SMILES | Rab9 prom act | NPC1 prom act | FLuc modulator | ELG1 genotoxic | SMN2 splice enh
O=C(CN1C(=O)c2ccccc2S1(=O)=O)NCCc1ccc(F)cc1 | . | . | . | 2% | .
Cc1ccc(S(=O)(=O)Nc2cccc(-c3ccc(N4CCCCCC4)nn3)c2)cc1 | ? | ? | 5.4µM* | ? | .
CC(C)OCCCNc1ncnc2c1cnn2-c1ccccc1 | 0.45µM* | 1.4µM* | 4.3µM* | -1% | -10%
COc1cc2c(cc1OC)CN(C(=O)c1ccncc1)CC2 | -2% | 4% | -1% | 0% | .
O=C(Nc1ccc2c(c1)OCCO2)C1CCN(C(=O)c2ccc(F)cc2)CC1 | ? | 24% | ? | ? | -10%
O=C(c1cccc([N+](=O)[O-])c1)c1cc2ccccc2o1 | 17% | 9% | ? | -1% | -15%
CSc1nc2c(cc1C#N)CCC2 | -2% | 1% | -1% | 0% | .
CCOC(=O)c1cccc(NC(=O)c2ccc3c(c2)OCO3)c1 | 0.22µM* | 0.4µM* | 8.5µM* | ? | .
COc1ccc(/C=C/C(=O)C(C(N)=O)=C2SCCS2)cc1 | 20% | 16% | 9.5µM* | 5% | -72%
CCc1ccc2occ(CC(=O)Nc3ccc(C)c(C)c3)c2c1 | . | . | -16% | . | 100%
Cc1oc(-c2ccccc2F)nc1CS(=O)(=O)CC(=O)N1CCN(c2ccc(Cl)cc2)CC1 | . | . | -12% | . | -44%
O=C(CCNC(=O)c1ccc(Cl)cc1)NCc1ccco1 | . | . | . | -1% | .
CC(=O)OC1CC[C@]2(C)C(CC[C@@]3(C)C2C(=O)C=C2C4C(C)C(C)CC[C@@]4(C(=O)O)CCC23C)C1(C)C (stereo partly drawn) | . | . | . | . | -9%
CN(C)S(=O)(=O)c1cccc(NC(=O)c2c[nH]c3ccccc23)c1 | 17% | 15% | 21µM* | -12% | .
CCOC(=O)C1=CN(Cc2ccco2)S(=O)(=O)NC1CC (stereo not drawn) | . | . | . | 2% | .
Cc1ccc2c(NC(=S)NC(=O)c3ccccc3)cccc2n1 | 0% | -1% | -18% | -7% | .
C[C@H](CN(C)C)C(O)(c1ccccc1)c1ccccc1 | . | . | . | . | -17%[9.22 µM]
CC(C)(C)c1ccc(C(=O)NNC(=S)NCC2CCCO2)cc1 (stereo not drawn) | 0% | -1% | -12% | 0% | -28%
COc1ccc(Cl)c2c1[nH]c1nc(SCc3ccccn3)nnc12 | 1.8µM* | 2.8µM* | 6µM* | 21µM* | 6.3µM*
Cc1cc(C)n(-c2ccc(C(=O)Nc3ccc4c(c3)OCCO4)cc2)n1 | ? | ? | 8.5µM* | ? | 17%
CCOC(=O)CNC(=O)c1cc2c(=O)oc3ccccc3c2s1 | . | . | 2% | . | 10%
Nc1cc(-c2ccccc2)ccc1O | 1% | 12% | 24µM* | 3% | -1%
O=C1CC(SCCO)C(=O)N1c1ccc(Oc2ccccc2)cc1 (stereo not drawn) | 21% | 23% | 21µM* | 5% | 9%
C/C(=N\NC(=O)c1ccc(F)cc1)c1ccc(NC(=O)Cc2ccccc2)cc1 | 28% | 1% | -5% | ? | .
Cc1ccc(C(=O)CSc2nnc(N)s2)c(C)c1 | 2.5µM* | 3.2µM* | 17µM* | 15µM* | 16µM*
SMILES | Rab9 prom act | NPC1 prom act | FLuc modulator | ELG1 genotoxic | SMN2 splice enh
CCCc1nn(C)c(C(=O)Nc2cccc(CC)c2)c1Cl | ? | ? | 17µM* | 5% | ?
CCCCOC(=O)Nc1ccc(S(=O)(=O)Nn2cnnc2)cc1 | -3% | -2% | -8% | 0% | 4%
CC(=O)Nc1ccc(NC(=O)c2ccc(-c3ccccc3Cl)o2)cc1 | ? | 6% | -19% | ? | .
O=C(COC(=O)C1CCC1)c1c[nH]c2ccccc12 | 2% | -1% | 11µM* | 1% | .
N#C/C(=C\c1cccs1)C(=O)c1ccccc1Cl | -6% | 2% | 21µM* | -10% | .
COc1ccc(NC(=O)C2CCN(S(=O)(=O)c3ccc4c(c3)CC(C)N4C(C)=O)CC2)c(OC)c1 (stereo not drawn) | -4% | -1% | 0% | -5% | .
Cc1cc(O)c(/C=N/Nc2ccccc2Cl)c(=O)o1 | 30% | ? | ? | ? | -1%
COc1cccc(NC(=O)c2ccc3c(c2)CCN3S(C)(=O)=O)c1 | ? | 27% | 17µM* | 5% | 30%
Cc1ccc(Cl)c(NC(=O)COC(=O)C2CCC2)c1Cl | 0% | -2% | -3% | 2% | .
O=C(c1cc(Cl)c(=O)n(Cc2ccc(Cl)cc2)c1)N1CCOCC1 | 0% | -6% | 7% | 3% | 3%
C/C(=N\Nc1nc2ccccc2[nH]1)c1cc2ccccc2o1 | ? | 16% | 2.4µM* | ? | 13µM*
c1ccc(-c2noc(-c3ccno3)n2)nc1 | 28% | 16% | -10% | 9% | .
Cc1ccc(/C=C2/CCc3c([nH]c4ccccc34)C2=O)cc1 | 0.45µM* | 0.5µM* | 0.76µM* | ? | 6.3µM*
O=C(Nc1ccc2c(c1)OCO2)c1c(F)cccc1F | 3.2µM* | 3.5µM* | 12µM* | ? | 10µM*
O=C(Nc1nc2ccccc2s1)c1ccc(N2CCCCC2)c([N+](=O)[O-])c1 | 2µM* | ? | 9.5µM* | -4% | 5%[1.84 µM]
S=C(NCCc1ccccc1)NC1CCC(NC(=S)NCCc2ccccc2)CC1 (stereo not drawn) | -3% | -3% | -1% | 12% | 23%
O=C(NCc1ccc(F)cc1)c1ccc(CSc2nc3ccncc3n2Cc2ccc(F)cc2)cc1 | . | . | 1% | . | -4%
CCOc1ccc(N2CC(=O)N(c3ccc(OCC)cc3)CC2=O)cc1 | 0% | -3% | -8% | 1% | -11%
Cc1noc(NS(=O)(=O)c2ccc(N/C=C\C(=O)c3ccncc3)cc2)c1C | 9% | -3% | -1% | -4% | -4%
COCC(=O)N1CCC(Oc2ccc(C(=O)N(C)CCCC3CCCC3)cc2)CC1 | -1% | -7% | -1% | -1%[9.26 µM] | .
CCOc1ccc(OCc2ccc(C(=O)N/N=C(\C)c3ccccn3)cc2)cc1 | -9% | -2% | 12µM* | ? | -84%
CCOC(=O)c1csc(COc2ccc(OC)cc2)n1 | 0.45µM* | 0.45µM* | ? | 9% | .
Cc1nnc(SCC(=O)Nc2ccc(N3CCOCC3)cc2)n1Cc1ccccc1 | 0% | 0% | . | 2% | .
O=C(NCc1ccc(F)cc1)c1ccc2c(c1)nnn2C1CCCC1 | . | . | 1% | . | .
Cc1ccc(-c2csc(NC(=O)CSc3nc4ccccc4o3)n2)cc1 | 25% | 26% | . | ? | 14µM*
COc1ccccc1-c1cc(C(=O)NCCc2ccccc2)no1 | 3.5µM* | ? | 9.5µM* | 13µM* | 25µM*
CCOC(=O)c1cccc(NC(=O)/C=C/c2ccc3c(c2)OCO3)c1 | 0.32µM* | 0.32µM* | 1.9µM* | ? | ?
Cc1nc(CC(=O)Nc2cccc(C)c2C)cs1 | . | . | -4% | . | 4%
CCC1CCc2c(sc(NC(=O)c3cnccn3)c2C(N)=O)C1 (stereo not drawn) | 25% | 26% | 2.4µM* | 15% | .
O=C(Nc1ccnn1C1CCN(Cc2cccc(OCCO)c2)CC1)C1CCOC1 (stereo not drawn) | 3% | 3% | 9% | 5% | .
